Screening results (PubChem BioAssay)
LDHA inh: inhibitors of human lactate dehydrogenase A. purified LDHA, NADH/diaphorase-resazurin fluorescence; active compounds read low. activity change, % (values are at about 110 or 230 µM). hit rate 0.15% among 480,000. AID 1347041; in the data active means activity change below about -30%; inconclusive means mostly about -25% to -30%;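 further: plate controls were DMSO wells for no effect and wells without enzyme for full effect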
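Enzyme activity of human lactate dehydrogenase 5 (2 nM; 0.06 mM NADH, 0.2 mM pyruvate, 5 min, RT) is measured via a resazurin/diaphorase fluorescence readout of residual NADH.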
Mito fusion yeast: inhibitors of mitochondrial division or activators of mitochondrial fusion | S. cerevisiae fusion-defective mutant growth rescue, CellTiterGlo 48 h | Potency, µM (doses to about 46.1 µM), inactives show at the highest dose growth rescue (activation), usual class: activators | hit rate 0.23% among 320,000 | AID 485298; further: potency means the concentration at half of the fitted maximal effect; % of control where 0% means no effect; nearly all actives have a fitted effect of over 45% in size
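S. cerevisiae fusion-defective temperature-sensitive mutants (e.g. fzo1-1, mgm1-5) grown 48 h at 37C in YPEG (ethanol/glycerol non-fermentable) medium with 23 nl compound per well; growth rescue read as CellTiterGlo luminescence.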
ClpP mod: qHTS Assay for Activators of ClpP. Potency, µM (highest dose often 57.5 µM), for the others: at the highest dose activity change, negative = active. AID 651965, 2013. hit rate 1.9% among 340,000. ATP-dependent Clp protease proteolytic subunit (Bacillus subtilis (strain 168)), P80244. purified B. subtilis ClpP, FRET peptide cleavage, 20 min; active means well fitted falling curve with a large enough effect; inconclusive means small, poorly fitted or top-dose-only effect; inactive means no such curve, though single readings can be large or run the other way; further: potency means the concentration at half of the fitted maximal effect; the source files actives as falling curves though it sought activators and does not explain the sign; nearly all actives have a fitted effect of over 65% in size
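Buffer: 100 mM Tris/HCl pH8, 100 mM KCl, 0.05% low protease BSA, 2.5% glycerol, 0.01% Tween-20. ClpP 10 microg/mL final; 20 min RT; delta FRET normalized to ADEP and DMSO controls.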
ASM inhibitor: inhibitors of human secretory acid sphingomyelinase. P17405. placental ASM, HMU-PC fluorogenic substrate, 60 min. Potency, µM (top dose mostly 57.5 µM), for the others: top-dose activity change, negative = inhibition, usual class: inhibitors. hit rate 0.006% among 340,000. AID 504937; further: potency means the concentration at half of the fitted maximal effect
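Human placenta-derived ASM enzyme was preincubated with compound for 10 minutes at room temperature, then given fluorogenic substrate HMU-PC0 (9 uM final) for 60 minutes at 37 °C; a pH 10 stop preceded fluorescence reading at Ex 386/Em 447 nm.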
IDH1 R132H inh: human IDH1 R132H inhibition | hit rate 0.093% among 390,000 | Potency, µM (highest dose often 76.6 µM), for the others: top-dose activity change, negative = inhibition, actives largely listed as inhibitors | O75874 | IDH1-R132H enzyme, NADPH consumption, diaphorase/resazurin fluorescence | AID 602179; further: potency means the concentration at half of the fitted maximal effect; on the % scale 0 is the no-effect control and ±100 the full control effect; nearly all actives have a fitted effect of over 65% in size
Target sequence (O75874 whole entry R132H, stated change not applied): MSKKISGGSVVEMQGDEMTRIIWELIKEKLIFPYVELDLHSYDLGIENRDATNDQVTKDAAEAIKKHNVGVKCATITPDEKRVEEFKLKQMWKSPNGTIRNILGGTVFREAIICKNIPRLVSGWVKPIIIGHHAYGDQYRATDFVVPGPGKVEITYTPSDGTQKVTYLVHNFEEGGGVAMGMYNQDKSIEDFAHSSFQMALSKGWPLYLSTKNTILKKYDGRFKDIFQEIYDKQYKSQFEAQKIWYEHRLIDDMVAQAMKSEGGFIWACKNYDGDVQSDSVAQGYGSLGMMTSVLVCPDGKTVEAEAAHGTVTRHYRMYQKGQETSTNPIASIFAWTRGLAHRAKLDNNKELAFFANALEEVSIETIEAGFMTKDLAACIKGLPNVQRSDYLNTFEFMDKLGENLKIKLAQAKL
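IDH1-R132H (0.5 ug/mL dispensed) in pH 7.5 Tris buffer was preincubated 30 min with compound, then given a substrate mix of 0.016 mM NADPH and 2 mM alpha-KG for 80 min at room temperature; remaining NADPH was read by diaphorase/resazurin fluorescence.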
RGS4 inhibitor: inhibitors of human regulator of G protein signaling 4 | Transcreener GDP fluorescence polarization, RGS4-accelerated GTP hydrolysis | Potency, µM (highest dose often 114 µM), without a hit: at the top dose activity change, negative = inhibition, hits mostly inhibitors | hit rate 0.039% among 390,000 | AID 504845; further: potency means the concentration at half of the fitted maximal effect; on the % scale 0 is the no-effect control and ±100 the full control effect; nearly all actives have a fitted effect of over 75% in size
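MLSMR compounds (23 nl, pin-transferred) preincubated 10 min at room temperature with a 500nM (2x) first reagent, then RGS4 at 900nM (2x) plus Transcreener GDP mix added; fluorescence polarization (620/688 nm) read before and after 90 min at 30 °C.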
Numbers without * were called inactive; i = inactive; ? = inconclusive; · = no result given; ! = not confirmed by another sample; [ ] = dose if it differs, or a comment. The entries come from a sample that favours hits as a whole. Unless noted, the call rests on the fitted dose curve; in most records, active means well fitted curve in the direction sought with a large enough effect; inconclusive means small, poorly fitted or top-dose-only effect, or another doubt; inactive means no such curve, though single readings can be large; an effect the other way counts as inactive or inconclusive.

SMILES	LDHA inh	Mito fusion yeast	ClpP mod	ASM inhibitor	IDH1 R132H inh	RGS4 inhibitor
Cc1ccc(-n2nnc(C(=O)NC(C)C)c2N)cc1	6	·	·	·	·	·
Cc1nc2c(ccc3nc(NC(=O)Cc4cccc5ccccc45)sc32)s1	-6	11µM*	-14%	-16%	-1%	-13%
CCOC(=O)c1ccc(NC(=O)N2CCN(c3ccccn3)CC2)cc1	-3	0%	22µM*	-1%	2%	8%
Cc1ccc(NC(=O)CSc2nc3ccccc3n2CCC#N)cc1C	-5	·	·	·	·	·
CCN(CC)c1cc2c(cc1F)c(=O)c(S(=O)(=O)c1ccccc1)cn2Cc1ccccc1	-5	·	22µM*	·	-7%	-17%
O=C(/C=C/c1ccccc1)OCC(=O)c1ccc(Br)s1	-5	·	·	·	·	·
S=C1Nc2ccccc2CS1	-6	·	-2%	·	6%	·
COc1cccc(Oc2c(C)oc3c(CN4CCCCC4)c(O)ccc3c2=O)c1	-2	-1%	4%	391%	-8%	-2%
O=C(NC1CCCC1)c1cc(-c2cccs2)on1	-39*!	1%	-7%	0%	2%	-12%
CC(Sc1nc(Cl)nc2nc[nH]c12)C(=O)NCCc1c[nH]c2ccc(Cl)cc12 (stereo not given)	-4	·	·	·	·	·
CCN(C(=O)Cc1cccs1)c1nnc(-c2cc(OC)c(OC)c(OC)c2)s1	-4	10%	22µM*	-3%	10%	-2%
O=C(CCl)NCCC12CC3CC(CC(C3)C1)C2	10	·	·	·	·	·
C=CCNc1nc(NCCOc2ccccc2Cl)c2sc(-c3ccccc3)cc2n1	-1	·	28µM*	·	·	·
CC(C)NC(=O)NC(=O)COC(=O)c1cc(-c2cccs2)nc2ccccc12	-1	·	·	·	·	·
Cc1ccc(F)c(NC(=O)c2nn(C)cc2Br)c1	2	·	·	·	·	·
COc1cccc(CCC(=O)Nc2nc(C)c(C)s2)c1OC	12	·	·	·	·	·
Cc1ccc2c(c1C)NC(=O)CC2c1cc2c(cc1Br)OCO2 (stereo not given)	-16	·	·	·	·	·
Cc1cccc(CC(=O)Nc2cccc(-c3nc4cccnc4s3)c2)c1	2	·	20µM*	·	-2%	0%
CCNC(=O)CN(CC)C(=O)c1cc2c(OC)cc(OC)c(OC)c2[nH]1	71	·	·	·	·	·
CCOc1ccc2[nH]c(=O)c(CN(Cc3ccco3)C(=O)c3cccc(F)c3)cc2c1	-6	-1%	32µM*	24%	-4%	19%
O=C(CCn1c(=O)c2ccccc2n(Cc2cccc([N+](=O)[O-])c2)c1=O)N1CCc2ccccc2C1	-2	18%	25µM*	-9%	2%	-11%
Cc1cccc(C(=O)NCCCN(C)CC(F)(F)F)n1	-31*	·	·	·	·	·
CC1CCCN(CCCNC(=O)c2coc3nc4ccccc4nc23)C1 (stereo not given)	-8	1%	13µM*	i	3%	-21%
COc1ccc(-c2cc3nc4n(c(=O)c3s2)CCCCC4)cc1	-9	-5%	·	-1%	3%	27%
CCCCNc1ccc(S(N)(=O)=O)cc1[N+](=O)[O-]	·	0%	·	·	·	·
CCOC(=O)c1oc2nc(C)c3c(c2c1N)CC(C)(C)OC3	2	-12%	10µM*	194%	7%	-93%[56.9 µM]
COC(=O)c1sccc1-c1ccc(C(=O)Nc2ccccc2)o1	0	5%	-5%	-9%	8%	-21%
O=C(O)C1C2C=CC(O2)C1C(=O)NCc1ccc(Cl)cc1 (stereo not given)	-11	-4%	35µM*	-1%	-5%	0%[11.4 µM]
COc1cccc(/C=N/O)c1OC	6	·	·	·	·	·
